# From PubChem BioAssay AID651640 (Broad Institute, 2012)
# The campaign covered roughly 350,000 compounds. About 6,000 (1.7%) were called active. Inconclusive results (about 5%) are left out. The sample as a whole holds a higher share of actives than the screen did. Values without a mark were called inactive. Cut-off read from the data, not from the text of the source: active = CPE inhibition above about 20% (passing the limit was not always enough); inconclusive = no clear call, values can overlap the other calls; tested in BHK-21 cells.
# Assay: inhibitors of DENV2 cytopathic effect, primary screen, cell-based, plate reader, single concentration (AID 651640);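 note: 0% = median of neutral control wells and 100% = median of positive control wells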
# Settings: DENV2-infected cells, cytopathic effect rescue, at 9.99 µM, hits give high values
row,Compound,CPE inhibition
1,O=C(C1CCCCC1)N1[C@H](CO)[C@@H](c2ccccc2)C12CN(Cc1cccc(Cl)c1)C2,27.1% (active)
2,C[C@@H]1CCCCO[C@@H](CN(C)C(=O)Cc2ccccc2)[C@H](C)CN([C@H](C)CO)C(=O)c2cc(NC(=O)Cc3ccccc3)ccc2O1,13.3%
3,C[C@H](CO)N1C[C@H](C)[C@@H](CN(C)Cc2ccc(Oc3ccccc3)cc2)Oc2cc(-c3ccncc3)ccc2S1(=O)=O,-22.7%
4,COc1ccc(NC(=O)Nc2ccc3c(c2)OC[C@@H](C)NC[C@@H](C)[C@H](OC)CN(C)C3=O)cc1,-3.84%
5,O=S(=O)(c1ccc(F)cc1)N1CC[C@@H]2[C@@H](CO)Nc3ccc(-c4ccccc4F)cc3[C@@H]21,77.9% (active)
6,O=C(C[C@H]1CC[C@H](NC(=O)Nc2ccc(C(F)(F)F)cc2)[C@H](CO)O1)NCCN1CCCC1,1.56%
7,C[C@H](CO)N1C[C@H](C)[C@@H](CN(C)C)Oc2ccc(NS(=O)(=O)c3cccs3)cc2C1=O,-7.81%
8,FC(F)(F)c1ccc(-c2cccc3c2C2CC3CCN2Cc2ccccc2)cc1 (centres undefined),-4.78%
9,C[C@H]1CCCCO[C@@H](CN(C)S(=O)(=O)c2cccs2)[C@@H](C)CN([C@@H](C)CO)C(=O)c2cc(NS(=O)(=O)c3ccc(Cl)cc3)ccc2O1,-0.143%
10,COC(=O)c1c(-c2ccc(OC)cc2)c2c(c3c4cc(OC)ccc4n(S(=O)(=O)c4ccc(F)cc4)c13)C(=O)N(C)C2,44.7% (active)
11,C[C@H](CO)N1C[C@H](C)[C@@H](CN(C)CC2CC2)OCCCC[C@H](C)Oc2ccc(NC(=O)Cc3ccccc3)cc2C1=O,57.8% (active)
12,CO[C@@H]1CN(C)C(=O)c2cc(NC(=O)NC3CCCCC3)ccc2OC[C@H](C)N(CC2CC2)C[C@H]1C,5.48%
13,CC1(C)S[C@@H]2[C@H](NC(=O)COc3ccccc3)C(=O)N2C1C(=O)OCc1ccccc1 (some centres undefined),9.26%
14,C[C@H](CO)N1C[C@H](C)[C@@H](CN(C)C(=O)C2CC2)Oc2ncc(-c3cccc(C#N)c3)cc2C1=O,-9.11%
15,O=C(CSc1nc2ccccc2c(=O)n1-c1ccccc1F)N1CCOCC1,3.85%
16,Cc1ccc(S(=O)(=O)Nc2ccc3c(c2)C(=O)N([C@H](C)CO)C[C@@H](C)[C@H](CN(C)S(=O)(=O)c2ccc(C)cc2)OCCCC[C@@H](C)O3)cc1,1.84%
17,CCCNC(=O)N1C[C@@H](O)COC[C@@H]2O[C@@H](CC(=O)O)CC[C@H]21,5.1%
18,CC(=O)N1C[C@@H]2[C@H](c3ccccc31)[C@H](CO)N2C(=O)Nc1ccc(F)cc1,-5.97%
19,CO[C@H]1CN(C)C(=O)c2ccc(NC(=O)Nc3ccc(Cl)cc3)cc2OC[C@H](C)N(C(=O)Nc2c(C)noc2C)C[C@@H]1C,1.51%
20,CCC(=O)N(C)C[C@@H]1Oc2ncc(-c3ccccc3OC)cc2C(=O)N([C@@H](C)CO)C[C@@H]1C,-0.292%
21,O=C(/C=C/c1ccc2c(c1)OCCO2)c1ccc(O)cc1,-0.309%
22,C[C@H]1CN([C@@H](C)CO)C(=O)c2cccc(NS(=O)(=O)c3ccc(Cl)cc3)c2O[C@H]1CN(C)S(=O)(=O)c1ccc(Cl)cc1,-6.39%
23,C[C@@H]1CN([C@@H](C)CO)C(=O)c2cc(NC(=O)Cn3cnnn3)ccc2O[C@H]1CN(C)Cc1ccc(C(F)(F)F)cc1,-5.69%

row,Compound,CPE inhibition
1,CC(C)[C@@H](C)/C=C/[C@@H](C)[C@H]1CC[C@@H]2[C@]1(C)CCC1[C@]23C=C[C@]2(C[C@@H](O)CC[C@]12C)N(c1ccc([N+](=O)[O-])cn1)O3 (some centres undefined),-2.89%
2,O=C(Cc1ccccn1)N[C@@H]1CC[C@H](CCn2cc(-c3ccc(F)cc3)nn2)O[C@@H]1CO,-1.64%
3,CO[C@@H]1CN(C)C(=O)c2cc(NC(=O)C3CCOCC3)ccc2OC[C@H](C)N(Cc2cccnc2)C[C@@H]1C,-1.61%
4,C[C@@H]1CN([C@@H](C)CO)S(=O)(=O)c2ccc(Br)cc2O[C@@H]1CN(C)C(=O)CN(C)C,2.66%
5,CC(C)CC#Cc1ccc([C@H]2[C@H]3CN(C(=O)CN4CCOCC4)CC(=O)N3[C@H]2CO)cc1,-1.35%
6,CN1C(=O)c2cc(NS(=O)(=O)c3ccccc3F)ccc2OC[C@@H]2O[C@@H](CC(=O)NC3Cc4ccccc4C3)CC[C@@H]21,11.5%
7,O=C(NCC[C@H]1CC[C@H](NC(=O)C2CC2)[C@@H](CO)O1)c1ccc(F)cc1,-6.48%
8,O=C(Nc1ccccc1)N[C@@H]1CC[C@H](CCn2cc(-c3ccccc3F)nn2)O[C@@H]1CO,10.9%
9,CCOC(=O)C1=C(C)N(C[C@@H]2CC[C@@H](Cc3ccc(-c4ccccc4)cc3)O2)C(=O)NC1c1ccc([N+](=O)[O-])cc1 (some centres undefined),49.3% (active)
10,COc1cc2c(cc1OC)CN(CC(=O)Nc1ccc(F)cc1)CC2,-5.5%
11,CCCC#Cc1ccc([C@@H]2[C@@H](C#N)N(C(=O)C3CC3)[C@H]2CO)cc1,-11.5%
12,CN1C(=O)c2cc(NC(=O)C3CCCC3)ccc2OC[C@@H]2O[C@@H](CC(=O)NCCc3ccncc3)CC[C@@H]21,26.3% (active)
13,COCC(=O)N(C)C[C@@H]1Oc2cc(C#Cc3cccnc3)ccc2S(=O)(=O)N([C@H](C)CO)C[C@H]1C,0.786%
14,CS(=O)(=O)N1[C@H](C#N)[C@H](c2ccc(C#CC3CC3)cc2)[C@H]1CO,4.72%
15,CN1[C@@H]2CN(C(=O)C3CCCCC3)c3ccccc3[C@@H]2[C@@H]1CO,-5.31%
16,O=C(c1ccncc1)N1CC(=O)N2[C@H](CO)[C@@H](c3ccc(-c4cccnc4)cc3)[C@H]2C1,-6.23%
17,CCOC(=O)C1CCN(Cc2c(C(=O)N3CCOCC3)nc3c(C)cccn23)CC1,115% (active)
18,C[C@@H]1CN([C@@H](C)CO)C(=O)c2cccc(NS(=O)(=O)c3cccs3)c2O[C@H]1CN(C)Cc1ccncc1,-4.19%
19,CN1[C@@H]2c3ccc(-c4cccc(F)c4)c(=O)n3C[C@@H]2[C@@H](CO)[C@@H]1C(=O)NC1CCC1,-3.71%
20,CS(=O)(=O)N1[C@H](C#N)[C@H](c2ccccc2-c2ccc(F)cc2)[C@@H]1CO,29.1% (active)
21,COc1ccc(OC)c(C(C)NC(=S)Nc2ccc(S(=O)(=O)Nc3ncccn3)cc2)c1 (centres undefined),49.8% (active)
22,C[C@H]1CCCCO[C@H](CN(C)Cc2ccccc2)[C@@H](C)CN([C@@H](C)CO)C(=O)c2cc(NC(=O)c3ccccc3)ccc2O1,48.2% (active)
23,C[C@H](CO)N1C[C@H](C)[C@H](CN(C)Cc2cccc(F)c2)Oc2ncc(C#CCN(C)C)cc2C1=O,-7.01%

row,Compound,CPE inhibition
1,C[C@H]1CN([C@@H](C)CO)C(=O)c2cc(C3=CCCC3)cnc2O[C@H]1CN(C)Cc1ccccc1C(=O)O,10.8%
2,CO[C@H]1O[C@H](CO)[C@@H](OC(=O)Nc2ccc(C(F)(F)F)cc2)[C@H](OC(=O)Nc2ccc3c(c2)OCO3)[C@H]1OC(=O)Nc1ccc2c(c1)OCO2,3.41%
3,CO[C@@H]1CN(C)C(=O)c2ccc(NS(C)(=O)=O)cc2OC[C@@H](C)N(C(=O)CC2CC2)C[C@@H]1C,-2.7%
4,C[C@H]1CN([C@@H](C)CO)C(=O)c2cccc(NC(=O)Nc3ccccc3)c2O[C@H]1CN(C)S(=O)(=O)c1ccc(Cl)cc1,29.2% (active)
5,C[C@@H]1CCCCO[C@H](CN(C)C(=O)Nc2cccc3ccccc23)[C@@H](C)CN([C@@H](C)CO)C(=O)c2cc(NC(=O)Nc3ccc(F)cc3)ccc2O1,32.7% (active)
6,Clc1ccc(-c2csc(-c3ccncc3)n2)cc1,2.38%
7,Cc1noc(C)c1S(=O)(=O)Nc1ccc2c(c1)C(=O)N([C@@H](C)CO)C[C@@H](C)[C@@H](CN(C)C)O2,1.2%
8,O=C(Nc1ncccc1O)c1ccc(S(=O)(=O)N2CCCC2)cc1,-6.91%
9,CCc1nc2c(OCCOc3ccccc3)cccn2c1N(C)C(=O)c1ccc(OC)cc1,-6.78%
10,COCC(=O)N[C@@H]1C[C@@H]2O[C@@H](CO)CC[C@@H]2O[C@@H]1CCc1ccc(-c2ccccc2)cc1,14.8%
11,O=C(c1cccc(F)c1)N1C[C@H]2[C@@H](c3ccccc31)[C@@H](CO)N2C(=O)Cc1ccccc1,-5.94%
12,C/C=C/c1cccc(-c2nc(C(=O)NCCN3CCCCC3)cc3c2[C@@H](CCO)N([S@](=O)C(C)(C)C)C3)c1,8.26%
13,COCC(=O)N1CCCCN2[C@H](CO)[C@@H](c3ccc(-c4ccc(OC)cc4)cc3)[C@@H]2C1,-7.09%
14,O=C(C[C@@H]1CC[C@@H](NC(=O)CC2CC2)[C@H](CO)O1)NCc1ccc(-c2ccccc2)cc1,2.21%
15,COc1ccccc1CNC(=O)C[C@H]1CC[C@@H]2[C@H](COC[C@H](O)CN2Cc2ccccc2)O1,-0.546%
16,C[C@@H]1CN([C@@H](C)CO)C(=O)Cc2cc(NC(=O)Cc3ccccc3)ccc2O[C@H]1CN(C)Cc1ccc(C(=O)O)cc1,-5.69%
17,CO[C@@H]1CN(C)C(=O)c2ccc(NS(=O)(=O)c3ccc(Cl)cc3)cc2OC[C@H](C)N(C(=O)NC(C)C)C[C@H]1C,9.25%
18,CN(C)CC(=O)N[C@@H]1CC[C@H](CC(=O)O)O[C@H]1CO,8.44%
19,COc1ccc(-c2ccc3c(c2)[C@H]2[C@H](CCN2C(=O)c2ccc4c(c2)OCO4)[C@@H](CO)N3)cc1,-26.6%
20,COc1ccc(NC(=O)N(C)C[C@H]2OCCCC[C@H](C)Oc3ccc(NC(=O)NC4CCCCC4)cc3C(=O)N([C@@H](C)CO)C[C@@H]2C)cc1,76.4% (active)
21,CCOC(=O)[C@H]1[C@H]2COc3ccccc3[C@@H]2N2C(=O)CN(Cc3ccccc3)C(=O)[C@@]12C,95% (active)
22,CCCc1cc(=O)oc2cc(OCC(=O)Nc3ccc(CN4CCOCC4)cc3)c(Cl)cc12,2.98%
23,O=C1O[C@@H](c2ccccc2)[C@@H](c2ccccc2)N2[C@@H](c3ccccc3OCCO)[C@]3(C(=O)Nc4ccc(C#CC5(O)CCCCCC5)cc43)[C@@H](C(=O)N3CCCCCCC3)[C@H]12,-1.79%
